# From PubChem
# Compounds with a hit are over-represented: about 1.3% of the library has one in this group of screens.
# TRPML1 inh – inhibitors of human TRPML1 channel. activity change, negative = inhibition, % (no concentration beside the values). actives 0.02% (n = 390,000). TRPML1-inducible cells, Ca2+ dye fluorescence, FDSS; active compounds read low; inhibition of EC80 agonist-evoked calcium signal. AID 624415. Q9GZU1; in the data active = activity change below about -50%; inconclusive = between about -30% and that limit;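 note: stimulus is agonist 54-4 at its EC80 concentration; % is set by controls: 0 for no effect and ±100 for the full control effect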
#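 TRPML1-DL cells, Tet-induced overnight (~16 h, 37 °C) at 1,500 cells/well, were loaded with Ca8 no-wash dye plus quencher for 45-90 min at room temperature. Compounds were pinned during FDSS kinetic reading; agonist 54-4 at EC80 (4 uM final) then added.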
# KCNH2 3.1 inh – inhibitors of human KCNH2 3.1 potassium channel isoform. U2OS KCNH2 3.1, thallium flux FluxOr; active compounds read low. activity change, % (tested at about 1.8 µM). actives 0.95% (n = 340,000). AID 720553;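 active = maximum activity change below -70%; inconclusive = maximum activity change from -70% to -50%; inactive = maximum activity change above -50%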;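 note: thallium influx rate constant from kinetic fluorescence after stimulation buffer; % is set by controls: 0 for no effect and ±100 for the full control effect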
#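 Thallium flux read-out: FluxOr dye with Red40 quencher in HBSS/HEPES, 45 min at RT. Rate constants from kinetic reads were normalized to positive and negative DMSO controls. Cells: U2OS virally expressing the 3.1 isoform.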
# TRPML1 agonist – activates the human TRPML1 channel; TRPML1-expressing cells, Ca2+ dye fluorescence, FDSS; activation, % (concentration not given with the values); actives 0.12% (n = 410,000); AID 624414; in the data active = activation above about 50%; inconclusive = mostly about 30% to 49%; note: 0% is about no effect
#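 Agonist activity was taken from a 110 s kinetic Ca2+ dye read on the FDSS after pinning compounds onto TRPML1-DL cells. The cells were seeded at 1,500/well with Tet inducer, incubated about 16 h, then dye-loaded at room temperature.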
# TRPV1 PAM – potentiators of human vanilloid receptor 1 (TRPV1). Q8NER1. TRPV1-expressing cells, Fluo-8 calcium influx, capsaicin EC20 potentiation. potentiation, % at 8.33 µM. actives 0.02% (n = 320,000); in the data active = potentiation above about 80%; inconclusive = between about 30% and that limit; note: 0% is about no effect
#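 Cells expressing TRPV1 were dye-loaded with Fluo-8 and read kinetically: 10 s baseline, 3 min after compound (agonist portion), then 2 min after EC20 capsaicin (allosteric enhancer portion). Calcium-bound dye fluorescence at 480/520 nm.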
# KCNH2 WT inh – inhibitors of human wildtype KCNH2 potassium channel | activity change, % at 1.84 µM | actives 0.37% (n = 340,000) | U2OS, BacMam KCNH2, thallium flux FluxOr; active compounds read low;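 active = maximum activity change below -70%; inconclusive = maximum activity change between -70% and -50%; inactive = maximum activity change above -50%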; note: % is set by controls: 0 for no effect and ±100 for the full control effect
# Target sequence (Q12809 whole entry, looked up): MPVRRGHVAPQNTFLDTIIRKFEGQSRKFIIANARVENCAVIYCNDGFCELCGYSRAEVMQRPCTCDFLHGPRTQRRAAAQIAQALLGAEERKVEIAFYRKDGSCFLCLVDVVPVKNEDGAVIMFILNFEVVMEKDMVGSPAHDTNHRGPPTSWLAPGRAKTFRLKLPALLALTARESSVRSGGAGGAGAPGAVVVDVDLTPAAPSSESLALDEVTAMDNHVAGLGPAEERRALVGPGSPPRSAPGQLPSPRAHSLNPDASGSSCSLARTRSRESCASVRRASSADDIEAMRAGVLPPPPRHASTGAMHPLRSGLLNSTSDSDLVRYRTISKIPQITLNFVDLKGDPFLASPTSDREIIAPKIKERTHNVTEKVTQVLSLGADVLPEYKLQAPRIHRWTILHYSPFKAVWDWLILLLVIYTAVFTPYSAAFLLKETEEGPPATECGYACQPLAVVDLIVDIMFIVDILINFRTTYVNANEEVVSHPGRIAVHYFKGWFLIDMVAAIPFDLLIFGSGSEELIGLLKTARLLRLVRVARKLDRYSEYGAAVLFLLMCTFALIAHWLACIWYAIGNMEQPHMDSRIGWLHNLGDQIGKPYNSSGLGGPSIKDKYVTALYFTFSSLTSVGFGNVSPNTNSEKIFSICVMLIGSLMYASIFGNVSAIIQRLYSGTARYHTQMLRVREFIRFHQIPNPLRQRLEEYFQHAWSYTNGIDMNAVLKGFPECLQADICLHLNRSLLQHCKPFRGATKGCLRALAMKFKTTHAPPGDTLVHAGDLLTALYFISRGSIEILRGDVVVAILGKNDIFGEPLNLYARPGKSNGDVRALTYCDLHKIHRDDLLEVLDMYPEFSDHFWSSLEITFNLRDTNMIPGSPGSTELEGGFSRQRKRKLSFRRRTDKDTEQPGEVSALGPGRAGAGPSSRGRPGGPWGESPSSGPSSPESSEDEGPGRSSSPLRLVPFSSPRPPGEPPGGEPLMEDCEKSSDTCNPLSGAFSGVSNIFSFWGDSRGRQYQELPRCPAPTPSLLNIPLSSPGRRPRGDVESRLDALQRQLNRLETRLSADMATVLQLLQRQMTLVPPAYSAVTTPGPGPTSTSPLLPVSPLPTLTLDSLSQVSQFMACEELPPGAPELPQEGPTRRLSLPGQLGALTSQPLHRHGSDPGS
#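 U2OS cells were transduced with wild-type KCNH2 virus (2.03 x 10^8 / mL) for 4 h at room temperature, then cultured overnight at 37 C. Thallium flux was read with FluxOr dye. Rate constants were normalized to DMSO controls.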
# TRPV1 ag – agonists of human vanilloid receptor 1 (TRPV1). Q8NER1. TRPV1-expressing cells, Fluo-8 calcium influx, agonist mode. activation, % at 8.33 µM. actives 0.19% (n = 320,000). AID 540275; in the data active = activation above about 80%; inconclusive = between about 30% and that limit; note: 0% is about no effect
#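 TRPV1-expressing cells were cultured overnight at 35.5C and loaded with Fluo-8 calcium dye for 40 to 90 min at room temperature. After a 10 s baseline, compound was added and calcium influx was read kinetically for 3 min (ex 480/em 520 nm).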
# Active calls of the source: *; u = inconclusive; x = no result given.
SMILES,TRPML1 inh,KCNH2 3.1 inh,TRPML1 agonist,TRPV1 PAM,KCNH2 WT inh,TRPV1 ag
COc1ccc(CC(=O)NCc2ccc(-n3cccc3)cc2)cc1OC,5,3,-1,-24,5,81*
Cc1cc(C)n(C(C)CC(=O)Nc2ccc(C)c(N(C)C)c2)n1 (configuration not stated),-6,x,1,x,x,x
O=C(C[n+]1ccncc1)c1ccc(Br)cc1,x,x,0,x,x,x
O=C(COc1ccccc1Cl)N(Cc1cccc(F)c1)C1CCS(=O)(=O)C1 (configuration not stated),18,x,0,x,x,x
OCC1(CCOc2ccccc2)CCN(Cc2ccc(OC(F)F)cc2)CC1,-1,-111*,1,-1,-131*,5
COc1ccc(C(=O)C2CCCN(Cc3cccn3-c3nccs3)C2)cc1F (configuration not stated),15,-117*,1,2,-103*,2
CCOc1cc2sc(N3CCC(C(=O)Nc4ccc(C)cc4C)CC3)nc2cc1Br,-2,x,0,x,x,x
O=C(Nc1ccccc1-c1cn2c(CN3CCNCC3)csc2n1)c1cnc2ccccc2n1,x,x,0,x,x,x
OC1CCCN(CC(O)COc2ccc(-c3ccccc3)cc2)C1 (configuration not stated),-8,-72*,-1,-1,19,6
Cc1nc(SCC(=O)OCc2ccccc2)c(C#N)c(-c2ccccc2)c1C(=O)Nc1ccccc1,-1,-2,0,9,-2,2
COc1cc(CNCCSc2nnnn2C)ccc1OCc1ccccc1C,-11,x,-1,x,x,x
CCCOc1ccc(C2=NC(c3ccc(F)cc3)=Nc3ccc(OC)cc3N2)cc1,38,x,1,x,x,x
CC(C)n1ncc2c(C(=O)Nc3ccc(S(N)(=O)=O)cc3)cc(C3CC3)nc21,-7,2,4,-6,1,81*
COc1cc(/C=C/C(=O)Nc2ccc3[nH]c(=O)[nH]c3c2)cc(OC)c1OC,-5,5,0,-1,0,-14
CCCn1c2ccccc2c2cnn(CC(=O)NC3CCCCC3)c(=O)c21,96,8,2,-13,-226*,11
Fc1cccc2sc(Nc3nnc(-c4ccccc4)o3)nc12,2,-13,0,26,-149*,-2
COc1ccc(CC2(CO)CCN(Cc3ccc(OC(F)(F)F)cc3)CC2)cc1,28,-81*,1,-1,u,7
CCC(C)(C)n1nnnc1C(c1ccc2ncccc2c1)N1CCN(c2nc3ccccc3s2)CC1 (configuration not stated),9,-90*,2,13,0,2
CC(=O)Nc1ccc(NC(=O)/C=C/c2ccc3c(c2)OCO3)cc1,17,-30,0,-22,0,u
COc1cc(C(=O)Nc2ccc3c(c2)Cc2ccccc2-3)cc(OC)c1OC,27,-91*,0,4,-25,0
COC(=O)[C@@]12CCCCN1[C@H](c1ccc(-c3cccc(Cl)c3)c(OC)c1)[C@@H]1C(=O)N(C)C(=O)[C@@H]12,56,-12,0,0,4,-4
O=C1Nc2cc(C(=O)NCCCN3CCCC3)ccc2S/C1=C\c1ccccc1,-1,2,0,-1,5,1
Cc1ccc(C2C(C#N)=C(N)SC(N)=C2C#N)cc1,8,-2,5,0,2,4
Cc1c(S(=O)(=O)NCCc2ccccc2)c(=O)n(C)c(=O)n1C,5,-5,1,11,-100*,0
CN(C(=O)COC(=O)CCc1c[nH]c2ccccc12)C(c1ccccc1)c1ccccc1,15,-80*,2,4,-5,21
SMILES,TRPML1 inh,KCNH2 3.1 inh,TRPML1 agonist,TRPV1 PAM,KCNH2 WT inh,TRPV1 ag
CCOC(=O)C1CCN(C(=O)c2ccc3c(=O)n4nc(Nc5ccccc5)sc4nc3c2)CC1,3,-79*,3,x,-3,x
OCC1(CCc2ccccc2)CCN(Cc2ccccc2Cl)CC1,-17,-80*,-1,-6,30,16
CCOc1ccccc1NC(=O)CSc1nc2cc(OC)c(OC)cc2c2nc(CCn3c(C)nc4ccccc43)nn12,-15,x,1,x,x,x
Cc1ccc(C(=O)N/C(=C\c2cccs2)C(=O)NCCCn2ccnc2)cc1,-10,-99*,0,3,-181*,-1
Cc1c(C(=O)N2CCN(c3ccc([N+](=O)[O-])cc3)CC2)oc2ccccc12,14,-73*,4,-13,-18,1
CCc1ccccc1N(C)C(=O)c1cc2c(=O)oc3ccccc3c2s1,-8,x,-2,x,x,x
COc1ccc(CN(Cc2ccccc2)C(=O)c2ccno2)cc1COc1ccc(NC(C)=O)cc1,x,x,0,x,x,x
CCCCNc1c2c3c(cccc3n(C)c1=O)C(=O)c1ccccc1-2,-15,-3,89*,2,-8,u
COC(=O)[C@@H](NC(=O)N1CCN(C(=O)C2COc3ccccc3O2)CC1)C(C)C (some centres not stated),-60*,11,1,10,-4,-1
CCCCCCOC(=O)C(C#N)c1nc2ccccc2nc1N1CCN(C)CC1 (configuration not stated),31,-71*,0,-3,9,-3
Cn1nc(-c2cccnc2)nc2c(=O)n(C)c(=O)nc1-2,x,x,-1,x,x,x
Nc1ccc2cccnc2c1,x,x,0,x,x,x
Cn1c(N2CCN(C(c3ccccc3)c3ccccc3)CC2)nc2ccccc21,10,-86*,7,u,-48,25
O=C(NCCCn1ccnc1)/C(=C/c1cccs1)NC(=O)c1ccco1,33,-43,1,0,2,0
O=C(Cc1ccc(-n2cccc2)cc1)NCc1cccs1,-5,-89*,0,-20,-10,23
N#C/C(=C\c1coc2ccc(O)cc2c1=O)C(=O)Nc1nc2ccccc2s1,-22,3,72*,-9,14,u
COc1ccc(/C=c2\[nH]c(=O)/c(=C/c3ccc(OC)cc3)[nH]c2=O)cc1,x,x,0,x,x,x
O=C(NCCc1ccccc1)c1ccc(CSc2nc3ccncc3n2Cc2ccc(F)cc2)cc1,0,x,2,x,x,x
CC(/C=N/NC(=O)CN1CCN(Cc2ccc(Cl)cc2)CC1)=C\c1ccco1,12,-74*,1,-4,-29,-1
